RBX1-CUL1 inh – inhibitors of human ROC1-CUL1 ubiquitin ligase activity | E3 ubiquitin-protein ligase RBX1 (Homo sapiens) + Cullin-1 (Homo sapiens), P62877+Q13616 | in vitro K48 di-Ub FRET, acceptor:donor ratio, 45 min | inhibition, % at 10 µM | 140,000 compounds, 0.6% hits; in the data active means inhibition above about 25%
Hits are given with their value; . = inactive. Only a selection was taken, and hits are over-represented in it overall.

SMILES	RBX1-CUL1 inh
C[C@@H]1CN(C2(C(=O)N(C)CCn3ccnc3)Cc3ccccc3C2)C[C@H](C)O1	.
O=C1NC(=S)NC(=O)C1=Cc1cc(Cl)ccc1OCc1ccc(C(=O)O)cc1	.
Cc1oc(-c2cccc3ccccc23)nc1CN(C)Cc1cccc2ncccc12	.
CCOC(=O)[C@@H]1Nc2ccc(Br)cc2[C@@H]2C=CC[C@H]12	.
CC1=C(C#N)c2nc(N)c(C#N)c(C)c2/C1=C\c1ccc(F)cc1	.
Cc1ccc(C(=O)Nc2sc3c(c2C(=O)O)CCCC3)cc1	47
CCc1nnc(NC(=O)CCSCCC(=O)Nc2nnc(CC)s2)s1	37.1
CCCCNS(=O)(=O)c1ccc2c(c1)C(=O)c1cc(S(=O)(=O)NCCCC)ccc1-2	.
COc1ccc(C2C3=C(CCCC3=O)OC(=N)C2C#N)cc1COc1ccc(C)cc1 (centres undefined)	.
Cc1ccc(NC(=O)CSc2nnc(COc3ccccc3)n2N)cc1	.
Cc1ccc(C(=O)c2coc3ccc(Br)cc3c2=O)cc1	.
Cc1ccc(S(=O)(=O)N(C)c2c(C)ccc(S(=O)(=O)NC3CCCCC3)c2C)cc1	.
Cc1cc(C(=O)O)ccc1-c1ccc(/C=C2\SC(=O)N(CC(=O)N3CCCC3)C2=O)o1	.
COc1ccc2c(c1)C=C1C(=CC(=O)CC1(C)C)O2	111.5
CCOc1ccccc1N1C(=O)c2ccc(C(=O)Nc3ccc(Br)cc3C(=O)O)cc2C1=O	.
CCOc1ccccc1/C=C1\SC(=S)N(CC(=O)O)C1=O	.
COc1ccc(/C=C2\C(=O)NN(c3cccc(Cl)c3)C2=O)cc1	.
Cc1ccc(/C=C/c2nc(-c3ccccc3)no2)cc1	.
CC1CCC(N2CCCn3c2nc2c3c(=O)n(C)c(=O)n2C)CC1 (centres undefined)	.
O=S(=O)(Nc1cc(Sc2ncn[nH]2)c(O)c2ccccc12)c1ccc2ccccc2c1	84
CO/C=C\C=C/c1nnn(-c2ccc(Cl)cc2)n1	38.0
O=C1NN(c2ccc(Cl)c(Cl)c2)C(=O)/C1=C/c1ccccc1	.
CCOC(=O)NCCOc1cnn(-c2ccc(Cl)cc2)c(=O)c1Cl	.
